# D1 potentiator = potentiators of human D1 dopamine receptor | potentiation, % at 10 µM | 360,000 compounds, 0.036% hits | P21728 | HEK293 TREx D1 cells, calcium flux, dopamine EC20 potentiation; in the data active = potentiation above about 30%; also: 0% is about no effect
# D1 antag = blocks dopamine activation of the human D1 receptor; AID 504652; activity change, negative = inhibition, % at 10 µM; 360,000 compounds, 3.2% hits; HEK293 TREx D1 cells, calcium flux, dopamine EC80; stronger effect = lower value; in the data active = activity change below about -30%; also: % is scaled to controls: 0 for no effect and ±100 for the full control effect
#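 Calcium flux readout: force-coupled, inducible Hek293 Trex D1 line, cells induced overnight at 30 C with tetracycline, dye-loaded 30–90 min at RT. Antagonism scored against EC80 dopamine challenge given 180 s after compound.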
# TRHR agonist = TRH receptor (human) agonism | AID 493084 | activation, % at 2 µM | TRHR cells, calcium flux fluo-8, FDSS agonist mode | 360,000 compounds, 0.18% hits; also: 0% is about no effect
# Target sequence (P34981 whole entry, looked up): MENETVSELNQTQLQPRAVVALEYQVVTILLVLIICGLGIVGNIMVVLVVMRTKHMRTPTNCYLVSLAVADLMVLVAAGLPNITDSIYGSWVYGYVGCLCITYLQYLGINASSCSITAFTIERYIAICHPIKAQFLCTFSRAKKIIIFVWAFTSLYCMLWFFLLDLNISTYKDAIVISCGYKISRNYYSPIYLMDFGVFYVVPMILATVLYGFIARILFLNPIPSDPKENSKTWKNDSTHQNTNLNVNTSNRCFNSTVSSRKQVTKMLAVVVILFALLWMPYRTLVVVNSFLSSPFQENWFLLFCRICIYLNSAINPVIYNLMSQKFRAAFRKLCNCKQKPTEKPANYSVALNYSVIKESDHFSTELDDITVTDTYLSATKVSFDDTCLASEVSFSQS
#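 Read-out: compound-evoked intracellular calcium rise in TRHR cells, fluo-8 dye, kinetic FDSS fluorescence at 1 s/cycle following a 10-cycle baseline. Cells cultured overnight before dye loading (30 min–1.5 h, RT).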
# D1 agonist = human D1 receptor agonism | HEK293 T-REx D1 cells, calcium flux, agonist mode | 360,000 compounds, 1% hits | activation, % at 2 µM; also: 0% is about no effect
#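 Tetracycline-induced HEK293 TREx D1 cells, force-coupled to calcium signalling, were dye-loaded with a no-wash calcium kit. Compound was pin-added after a 10 s baseline. Fluorescence was read kinetically at 1 cycle/s for 180 s, with calcium rises flagged as agonism.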
# LDHA block = LDHA (human) enzyme inhibition; P00338; purified LDHA, NADH/diaphorase-resazurin fluorescence; stronger effect = lower value; activity change, % (values are at about 110 or 230 µM); 480,000 compounds, 0.15% hits; in the data active = activity change below about -30%;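 also: plate controls were DMSO wells for no effect and wells without enzyme for full effect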
#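 Resorufin fluorescence (ex540/em590), read at 0 and 20 min after diaphorase/resazurin addition, reports the NADH left after a 5 min room-temperature reaction of 2 nM human LDH5 with 0.06 mM NADH and 0.2 mM pyruvate.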
# TRHR PAM = allosterically enhances the human TRH receptor. P34981. TRHR cells, fluo-8 calcium fluorescence, EC20 TRH enhancement. enhancement, % at 2 µM. 360,000 compounds, 0.66% hits. AID 493056; in the data active = enhancement above about 30%; also: 0% is about no effect
#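 TRHR-expressing cells loaded with fluo-8 calcium dye were read kinetically (ex 480/em 530) during compound addition, then stimulated with an EC20 of TRH (10 nM final). Enhancement of the Gq-mediated intracellular calcium response was scored.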
# The depositor's hits bear a star; nt = no result shown; ! = not confirmed by another sample. The list is not random: actives were taken first. Their share in the collection is about 3.6%. Rule as the data show it, unless noted: active = activation above about 30%; inactive = the rest.
SMILES,D1 potentiator,D1 antag,TRHR agonist,D1 agonist,LDHA block,TRHR PAM
Cc1[nH]c2cc3c(-c4ccccc4)cc(-c4ccccc4)nc3cc2c1C,nt,nt,nt,nt,-2,nt
CC(C)(c1ccc(Oc2ccc(C(=O)O)c(C(=O)O)c2)cc1)c1ccc(Oc2ccc(C(=O)O)c(C(=O)O)c2)cc1,nt,nt,nt,nt,6,nt
Cc1cccc2cc(CN(CC(C)C)C(=O)c3ccccc3)c(=O)[nH]c12,nt,nt,nt,nt,-8,nt
CCc1ccc(OCCCC(=O)NCc2ccco2)cc1,-4,-7,-1,-1,0,5
CC1=C/C(=C\C=C(C#N)C#N)N(C)c2ccccc21,-12,-35*,24,45*,-2,-4
C/C(N)=C(/C#N)C(=O)CSc1nnnn1-c1ccc(C)cc1,-5,-44*,0,4,-7,-27
N#Cc1cc([N+](=O)[O-])ccc1NC(=O)COC(=O)C1(c2ccccc2F)CCCC1,nt,nt,nt,nt,18,nt
CCOC(=O)/C(=N/Nc1ccc(OC)cc1)N1CCCc2ccccc21,-3,-42*,-1,0,4,-3
C=C(C)Cn1c(SCCCCC)nc2c1c(=O)n(C)c(=O)n2C,nt,nt,nt,nt,0,nt
COc1ccc(NC(=S)N2CCN(C(=O)c3ccco3)CC2)c(OC)c1,-7,-68*,1,2,-7,-3
O=C(OCc1cc(=O)oc2cc(O)ccc12)C1CCCC1,nt,nt,nt,nt,6,nt
CN(C)c1cccc(C(=O)NNc2c(Cl)cc(Cl)cc2Cl)c1,nt,nt,nt,nt,2,nt
Cc1cc(C)cc(NC(=O)CC2CC3CCC2C3)c1 (stereo not given),nt,nt,nt,nt,1,nt
Cc1ccc(C(=O)NCCN2CCOCC2)cc1,-3,13,0,-1,-7,0
CC12CC3CC(C1)CC(C(=O)NNC(=O)c1ccncc1)(C3)C2,nt,nt,nt,nt,-9,nt
Cc1ccc(S(=O)(=O)N2CCN(CCO)CC2)cc1-c1nnc2c3ccccc3c(C)nn12,nt,nt,nt,nt,6,nt
CCc1c(-c2ccccc2)nc2nc(C)c(C)nn12,-2,-27,0,0,-9,37*
COc1cccc(/C=C/C(=O)OCC(=O)Nc2ccc(Cl)c(S(=O)(=O)N(C)C)c2)c1OC,-6,7,1,3,-22,-2
COC(=O)/C=C/c1ccc(OS(C)(=O)=O)c(OC)c1,nt,nt,nt,nt,0,nt
O=C(Nc1cccc(OC2CCCC2)c1)c1ccncc1,nt,nt,nt,nt,7,nt
CCOC(=O)c1c(NC(=O)C2CCCO2)sc(C(C)=O)c1C (stereo not given),nt,nt,nt,nt,3,nt
C/C=C(\C)CN1CCc2cc(OC)c(OC)cc2C1,-4,14,0,9,-1,32*
CNC(=O)c1ccc(CNC(=O)NCC2(c3ccccc3)CC2)cc1,nt,nt,nt,nt,10,nt
CCN1CC2=C(OC(N)=C(C#N)C2c2ccccc2)/C(=C\c2ccccc2)C1 (stereo not given),-5,-73*,0,2,5,-2
O=C(CSc1ncnc2ccccc12)Nc1ccccc1,nt,nt,nt,nt,5,nt
SMILES,D1 potentiator,D1 antag,TRHR agonist,D1 agonist,LDHA block,TRHR PAM
Cc1ccc(S(=O)(=O)c2c(Nc3ccc(C)c(C)c3)sc(C(=O)c3ccc4c(c3)OCO4)c2N)cc1,6,-23,6,68*,-12,-18
Fc1ccc(C(CCNCc2ccccn2)c2ccc(Cl)cc2)cc1 (stereo not given),19,17,3,67*,-10,6
O=C(COC(=O)c1cccc(NC(=O)c2ccco2)c1)c1ccccc1,nt,nt,nt,nt,-3,nt
CCOC(=O)Cc1csc(NC(=O)Nc2cccc(OC)c2)n1,-4,-33*,-2,14,2,-2
CC(=O)Nc1ccc(NC(=O)c2ccccc2CCc2ccccc2)cc1,-12,-31*,-1,4,-10,0
Cn1nc(C(=O)OCCOc2ccc(Cl)cc2)c2ccccc2c1=O,nt,nt,nt,nt,3,nt
COC(=O)c1ccc(CN2C(=O)NC(CC(C)C)C2=O)cc1 (stereo not given),2,-32*,1,7,-6,4
CCN1CCN(c2ccc(S(=O)(=O)N3CCCCC3)cc2NC(=O)Cc2ccc(OC)cc2)CC1,-4,-31*,2,44*,-1,-3
O=C1CN(C(=O)CSc2nnnn2C2CC2)c2ccccc2N1,2,9,1,5,1,6
Cc1ccc(NS(=O)(=O)c2cc(C(=O)N(C)C)ccc2C)cc1C,4,-37*,0,0,-10,17
COc1ccc(CCNC(=S)N2CCC(C(=O)c3ccc(F)cc3)CC2)cc1OC,-6,-44*,0,14,-1,1
CC(C)OCCCNC(=O)Cc1ccc(NC(=O)N2CCCCc3ccccc32)cc1,-4,6,0,2,-7,36*
COc1cccc(-c2c(NC(=O)c3cccc([N+](=O)[O-])c3)oc3ccccc3c2=O)c1,nt,nt,nt,nt,0,nt
CCc1ccc(NC(=O)c2sc3nc(C)nc(N4CCN(c5ccccn5)CC4)c3c2C)cc1,-12,-84*,1,2,-4,3
CCCC(=O)Nc1ccc(Cl)c(NC(=O)c2cc(OCC)c(OCC)c(OCC)c2)c1,nt,nt,nt,nt,1,nt
Clc1ccc(-c2cc(CSc3ccccc3)on2)cc1,1,9,0,14,1,1
O=C(CN1CCN(c2ccccc2)CC1)c1ccc2cc[nH]c2c1,-6,-36*,4,5,-10,-3
CCc1ccc2c(C)nc(Nc3nc(C)c(CCC(C)C)c(=O)[nH]3)nc2c1,nt,nt,nt,nt,8,nt
O=C(COC(=O)c1c2c(nc3ccccc13)/C(=C/c1ccco1)CC2)NC1CCCC1,-8,-49*,0,2,7,4
O=C(CCC(=O)N(CC(=O)NC1CCCC1)C1CCCCC1)Nc1ccccn1,-7,-46*,0,8,-1,6
COc1ccc(N(CC(F)(F)F)C(=O)Cn2cnc3c2c(=O)n(C)c(=O)n3C)cc1,nt,nt,nt,nt,3,nt
O=c1[nH]c(CN2CCN(c3ccc(O)cc3)CC2)nc2scc(-c3ccc(Cl)cc3)c12,-9,-33*,-1,1,-3,-3
COc1ccc(C2CCCCCN2C(=O)C2CCN(S(=O)(=O)c3ccc(Cl)cc3)CC2)cc1 (stereo not given),nt,nt,nt,nt,2,nt
Cc1ccc(C)c(Cn2c3ccccc3c3cnn(CC(=O)NCCCN4CCOCC4)c(=O)c32)c1,-4,-30*,0,3,0,-5
COc1ccc(C)cc1NC(=O)CSc1ccc(-c2ccco2)nn1,42*,-7,-1,0,0,1
COC(=O)N/N=C/c1cc(Br)ccc1O,5,6,0,-1,5,5
COc1ccc(OC)c(C2CC(=O)N(c3cccc(C)c3)C3=C2C(=O)OC3)c1 (stereo not given),-4,-10,1,-1,-9,36*
O=C(O)c1ccc(CS(=O)c2cccc(C(F)(F)F)c2)o1 (stereo not given),-1,-32*,0,9,-5,3
CCOc1ccc(C2NC(=O)C(C#N)=C(S)N2c2ccc(OC)cc2)cc1OC (stereo not given),1,14,0,4,-5,1
O=C(Nc1ccc(-n2cccn2)c(F)c1)C1CCCN(C(=O)c2ccoc2)C1 (stereo not given),nt,nt,nt,nt,-31*,nt

# Screening results (PubChem BioAssay)
